Data taken from PubChem BioAssay (Tox21).
Results filed as inconclusive are left out. Calls of active or inactive are those of the source. The call rests on the fitted dose curve.

Assays:
[1] = target: Acetylcholinesterase (Homo sapiens) (UniProt P22303); test: Acetylcholinesterase (AChE) small molecule antagonists: colormetric cell-based qHTS assay (AID 1347395); further: nearly all actives have a fitted effect of over 30% in size
Outline: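 Colorimetric read-out: DTNB detects thiocholine released when cellular AChE in SH-SY5Y cells hydrolyses acetylthiocholine. Cells attached overnight, received compound for 30 min at 37 C, then substrate mix for 90 min at 37 C.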

[2] = target: Acetylcholinesterase (Homo sapiens) (UniProt P22303); test: Acetylcholinesterase (AChE) small molecule antagonists: enzyme-based qHTS assay (AID 1347397); conditions: Potency: AChE enzyme activity inhibition; outcome: AChE enzyme activity inhibition; further: nearly all actives have a fitted effect of over 55% in size
Outline: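 Human recombinant acetylcholinesterase; substrate acetylthiocholine; thiocholine quantified with DTNB (colorimetric). Compound preincubation 30 min RT; reaction 10 min RT.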

[3] = target: Acetylcholinesterase (Homo sapiens) (UniProt P22303); test: Acetylcholinesterase (AChE) small molecule antagonists: fluorescence cell-based qHTS assay (AID 1347398); conditions: Potency: AChE activity; outcome: AChE activity; further: nearly all actives have a fitted effect of over 50% in size
Outline: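 Thiocholine generated from acetylthiocholine by SH-SY5Y cell AChE is detected with Thiolite Green (Ex/Em 490/520 nm) after 40 min at room temperature, following 30 min compound pretreatment at 37 C.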

[4] = target: Acetylcholinesterase (Homo sapiens) (UniProt P22303); test: Acetylcholinesterase (AChE) small molecule antagonists: enzyme-based qHTS assay with human liver microsomes (AID 1347399); conditions: Potency: qHTS inhibition; outcome: qHTS inhibition; further: nearly all actives have a fitted effect of over 60% in size
Outline: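 Recombinant human AChE (50 mU/mL in the enzyme mix) and human liver microsomes (0.25 mg/mL final) were preincubated with compound and NADPH (0.25 mg/mL final) for 30 min at 37 C. Acetylthiocholine/DTNB was then added; thiocholine was read colorimetrically after 10 min at room temperature.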
On the % scale 0 is the no-effect control and ±100 the full control effect.

Chain of Acetylcholinesterase (Homo sapiens) (P22303 whole entry, looked up): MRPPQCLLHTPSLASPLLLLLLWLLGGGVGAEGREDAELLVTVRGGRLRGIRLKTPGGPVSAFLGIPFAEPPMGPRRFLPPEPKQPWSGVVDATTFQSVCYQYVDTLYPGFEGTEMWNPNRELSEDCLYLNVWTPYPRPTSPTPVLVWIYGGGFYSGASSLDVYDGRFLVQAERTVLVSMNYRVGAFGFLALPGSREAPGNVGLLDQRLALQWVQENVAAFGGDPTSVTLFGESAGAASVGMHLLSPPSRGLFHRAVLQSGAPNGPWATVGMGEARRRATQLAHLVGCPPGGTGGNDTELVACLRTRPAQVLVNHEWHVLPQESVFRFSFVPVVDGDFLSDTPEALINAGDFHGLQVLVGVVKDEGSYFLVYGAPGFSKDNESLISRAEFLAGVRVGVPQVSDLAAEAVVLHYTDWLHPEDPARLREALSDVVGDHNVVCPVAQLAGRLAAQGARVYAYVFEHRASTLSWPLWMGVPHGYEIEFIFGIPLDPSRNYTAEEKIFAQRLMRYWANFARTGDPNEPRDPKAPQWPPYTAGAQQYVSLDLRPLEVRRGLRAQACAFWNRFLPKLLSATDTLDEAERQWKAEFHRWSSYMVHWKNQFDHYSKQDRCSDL

CCCCOCCOC(=O)CCCCCCCCC(=O)OCCOCCCC
inactive: Potency [1] | Potency [2] | Potency [3] | Potency [4]

O=[N+]([O-])c1ccc(Cl)cc1Cl
inactive: Potency [1] | Potency [2] | Potency [3] | Potency [4]

O=C1OC(=O)C2CCCCC12 (stereo not given)
inactive: Potency [1] | Potency [2] | Potency [3] | Potency [4]

CC1(C)OC(=O)Nc2ccc(Br)cc21
inactive: Potency [1] | Potency [2] | Potency [3] | Potency [4]

CC(C)c1ccc2c(c1)CC[C@H]1[C@](C)(CN)CCC[C@]21C
inactive: Potency [1] | Potency [2] | Potency [3] | Potency [4]

CCCC1CCOC(C)S1 (stereo not given)
inactive: Potency [1] | Potency [2] | Potency [3] | Potency [4]

NCc1ccco1
inactive: Potency [1] | Potency [2] | Potency [3] | Potency [4]

CN(C)c1ccc(SC#N)cc1
inactive: Potency [1] | Potency [2] | Potency [3] | Potency [4]

CC/C=C\CCOC(=O)C(C)C
inactive: Potency [1] | Potency [2] | Potency [3] | Potency [4]

CCCCCCCCC(=O)Cl
inactive: Potency [1] | Potency [2] | Potency [3] | Potency [4]

COC(C(=O)O)c1ccccc1 (stereo not given)
inactive: Potency [1] | Potency [2] | Potency [3] | Potency [4]

CC(C(=O)O)c1ccc(CC2CCCC2=O)cc1 (stereo not given)
inactive: Potency [1] | Potency [2] | Potency [3] | Potency [4]

CCCCNc1ccc(C(=O)OCCOCCOCCOCCOCCOCCOCCOCCOCCOC)cc1
inactive: Potency [1] | Potency [2] | Potency [3] | Potency [4]

C=CC(OCC)OCC
inactive: Potency [1] | Potency [2] | Potency [3] | Potency [4]

CCCc1ccc(N)cc1
inactive: Potency [1] | Potency [2] | Potency [3] | Potency [4]

NC(=O)c1ccncc1
inactive: Potency [1] | Potency [2] | Potency [3] | Potency [4]

[Cl][Eu]([Cl])[Cl]
inactive: Potency [1] | Potency [2] | Potency [3] | Potency [4]

COc1cc(C(=O)OCCCN2CCCN(CCCOC(=O)c3cc(OC)c(OC)c(OC)c3)CC2)cc(OC)c1OC
inactive: Potency [1] | Potency [2] | Potency [3] | Potency [4]

Cc1cccc([N+](=O)[O-])c1C(=O)O
inactive: Potency [1] | Potency [2] | Potency [3] | Potency [4]

O=C(O)c1cc(-c2ccc(F)cc2F)ccc1O
inactive: Potency [1] | Potency [2] | Potency [3] | Potency [4]

Cc1ccc(C(C)OC(=O)C2(C)CCC(C(=O)O)C2(C)C)cc1 (stereo not given)
inactive: Potency [1] | Potency [2] | Potency [3] | Potency [4]

C[C@@H](O)[C@H]1C(=O)N2C(C(=O)O)=C(SCCN=CN)C[C@H]12
inactive: Potency [1] | Potency [2] | Potency [3] | Potency [4]

OCCCO
inactive: Potency [1] | Potency [2] | Potency [3] | Potency [4]

O=C(OCCN1CCOCC1)c1cccnc1Nc1cccc(C(F)(F)F)c1
inactive: Potency [1] | Potency [2] | Potency [3] | Potency [4]

C1CCC2(CCCCO2)OC1
inactive: Potency [1] | Potency [2] | Potency [3] | Potency [4]

CN(C)C(=O)Nc1ccccc1
inactive: Potency [1] | Potency [2] | Potency [3] | Potency [4]

CC(C)(O)c1ccc(C(C)(C)O)cc1
inactive: Potency [1] | Potency [2] | Potency [3] | Potency [4]

CCC(C)S (stereo not given)
inactive: activity, negative = inhibition [1] 1.56% [at 4.07 µM] | activity change, negative = inhibition [2] 0.922% [at 4.07 µM] | activity change, negative = inhibition [3] 4.18% [at 3.98 µM] | activity change, negative = inhibition [4] -0.581% [at 4.07 µM]

c1cc2c3c(c1)ccc1cccc(c13)C2
inactive: Potency [1] | Potency [2] | Potency [3] | Potency [4]

CC(=O)c1ccc2c(c1)CCCC2
inactive: Potency [1] | Potency [2] | Potency [3] | Potency [4]

CC(=O)Nc1ccc(S(=O)(=O)Cl)cc1
inactive: Potency [1] | Potency [2] | Potency [3] | Potency [4]

C=Cc1ccc(C=C)cc1
inactive: Potency [1] | Potency [2] | Potency [3] | Potency [4]

CCC(C)C(=O)OCCc1ccccc1 (stereo not given)
inactive: Potency [1] | Potency [2] | Potency [3] | Potency [4]

CCCCCCC#CC(=O)OC
inactive: Potency [1] | Potency [2] | Potency [3] | Potency [4]

C=CCN(CC=C)CC=C
inactive: Potency [1] | Potency [2] | Potency [3] | Potency [4]
